Drawing on PubChem BioAssay (EPA / NIEHS), this text covers outcome and AC50 for 19 compounds.

Read-out in assay [1]: TIMP metallopeptidase inhibitor 1 (TIMP1), TIMP1 (gene 7076)
The assay is described as follows: BSK_hDFCGF_TIMP1: BioMAP Diversity Plus: hDFCGF Assay for TIMP metallopeptidase inhibitor 1 (TIMP1) Biomarker Activity (AID 2283062). As to conditions: primary human foreskin fibroblasts; actives raise or lower the signal. An outline of the steps: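 ELISA readout of TIMP-1 from human dermal foreskin fibroblast cultures 24 h post-dosing. Curves were fitted in both directions against DMSO baseline, with SRB total-protein staining in parallel cultures as a cytotoxicity check.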

Read-out in assay [2]: Monokine induced gamma interferon (MIG), CXCL9 (gene 4283)
The assay is described as follows: BSK_hDFCGF_MIG: BioMAP Diversity Plus: hDFCGF Assay for Monokine induced gamma interferon (MIG) Biomarker Activity (AID 2283063). As to conditions: primary human foreskin fibroblasts; actives raise or lower the signal. An outline of the steps:
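Fibroblasts (human foreskin, primary) dosed, 24 h, MIG by ELISA; fit bidirectional vs DMSO.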

Read-out in assay [3]: Matrix Metallopeptidase 1 (MMP1), MMP1 (gene 4312)
The assay is described as follows: BSK_hDFCGF_MMP1: BioMAP Diversity Plus: hDFCGF Assay for Matrix Metallopeptidase 1 (MMP1) Biomarker Activity (AID 2283064). As to conditions: primary human foreskin fibroblasts; actives raise or lower the signal. An outline of the steps:
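Human foreskin fibroblasts exposed to chemical for 24 h; MMP1 detected by ELISA, with DMSO as baseline for bidirectional fitting.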

Read-out in assay [4]: Plasminogen activator inhibitor-1 (PAI1), SERPINE1 (gene 5054)
Briefly: BSK_hDFCGF_PAI1: BioMAP Diversity Plus: hDFCGF Assay for Plasminogen activator inhibitor-1 (PAI1) Biomarker Activity (AID 2283066). As to conditions: primary human foreskin fibroblasts; actives raise or lower the signal. An outline of the steps:
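PAI-1 levels in human dermal foreskin fibroblasts were quantified by ELISA 24 h after dosing, with gain or loss analysed against DMSO. Overt cytotoxicity was checked by sulforhodamine B total-protein staining in parallel cultures.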

Read-out in assay [5]: Intercellular Adhesion Molecule 1 (ICAM1), ICAM1 (gene 3383)
Briefly: BSK_KF3CT_ICAM1: BioMAP Diversity Plus: KF3CT Assay for Intercellular Adhesion Molecule 1 (ICAM1) Biomarker Activity (AID 2283067). As to conditions: primary human keratinocytes with fibroblasts; actives raise or lower the signal. An outline of the steps: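 ELISA readout of ICAM-1; KF3CT human skin co-culture (keratinocytes + foreskin fibroblasts), 24 h post-dose; gain/loss fit vs DMSO baseline.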

A short description of assay [6]: BSK_KF3CT_SRB: Viability Assessment in the BioMAP Diversity Plus: KF3CT Assay (AID 2283069).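 Further: read 24 h after compound addition; fitted for both signal gain and loss against DMSO baseline.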 As to conditions: primary human keratinocytes with fibroblasts. An outline of the steps:
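Overt cytotoxicity is assessed as total protein by sulforhodamine B staining in parallel human skin co-cultures at 24 h after dosing. DMSO serves as negative control and baseline.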

Read-out in assay [7]: Interleukin-1 alpha (IL1a), IL1A (gene 3552)
Briefly: BSK_KF3CT_IL1a: BioMAP Diversity Plus: KF3CT Assay for Interleukin-1 alpha (IL1a) Biomarker Activity (AID 2283070). As to conditions: primary human keratinocytes with fibroblasts; actives raise or lower the signal. In short, it runs like this:
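Readout is IL-1a level by ELISA, compared bidirectionally with DMSO as baseline. Cells: human keratinocytes co-cultured with foreskin fibroblasts, harvested 24 h post-dose.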

Read-out in assay [8]: TIMP metallopeptidase inhibitor 2 (TIMP2), TIMP2 (gene 7077)
Briefly: BSK_KF3CT_TIMP2: BioMAP Diversity Plus: KF3CT Assay for TIMP metallopeptidase inhibitor 2 (TIMP2) Biomarker Activity (AID 2283071). As to conditions: primary human keratinocytes with fibroblasts; actives raise or lower the signal. In short, it runs like this:
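TIMP-2 measured by ELISA at 24 h in human keratinocyte/fibroblast primary co-cultures exposed to chemicals. Both increases and decreases were fitted against DMSO. Parallel cultures were stained with SRB for total protein as an overt-cytotoxicity check.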

Read-out in assay [9]: Interferon-gamma inducible Protein 10 (IP10), CXCL10 (gene 3627)
Briefly: BSK_KF3CT_IP10: BioMAP Diversity Plus: KF3CT Assay for Interferon-gamma inducible Protein 10 (IP10) Biomarker Activity (AID 2283068). As to conditions: primary human keratinocytes with fibroblasts; actives raise or lower the signal. An outline of the steps: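 KF3CT co-culture (keratinocytes + foreskin fibroblasts), 24 h compound, IP-10 by ELISA; bidirectional fit vs DMSO baseline.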

Activity calls are given as the source filed them. How the source made its calls: active means hit-call score of the fitted dose curve at least 0.9, where 1 is the maximum; inactive means score below 0.9.

Usually AC50 stands for the concentration giving half of the maximal activity seen. Consider `CCN(Cc1cccnc1)C(=O)c1cccc(Cl)c1[C@]1(C)C(=O)N(Cc2ccc(OC)cc2OC)c2ccc(Cl)cc21`, for which the result in [1], in assay [2], in assay [5], in assay [6], in [7] and in assay [8] was inactive. The AC50 is 5.9 µM (active) in [3] and 9.31 µM (active) in assay [4].

`CC/C(=C(/CC)c1ccc(O)cc1)c1ccc(O)cc1`: the half-maximal activity concentration (AC50) in assay [1] was 33.4 µM (active); in assay [2], 28.1 µM (active); in assay [3], 28.6 µM (active); in assay [4], 20 µM (active); in assay [5], 31.8 µM (active); in assay [9], 17.7 µM (active). Also, the AC50 is 25.3 µM (active) in assay [6], 28 µM (active) in assay [7] and 29.1 µM (active) in assay [8].

As for `Clc1cc(Cl)c2c(c1)N=C1CCCCCN1C2`, the outcome in assay [1], in assay [2], in assay [3], in assay [4], in [5] and in assay [6] was inactive. The result in [7] and in assay [8] was inactive.

With `Cc1ccc(C(C)C)cc1`, the outcome in assay [1], in [2], in assay [3], in assay [4], in assay [5] and in assay [6] was inactive. Further, the result in assay [7] and in [8] was inactive.

Regarding `COc1cc(C(=O)NC2CCN(C)CC2)ccc1Nc1ncc2c(n1)N(C1CCCC1)CC(F)(F)C(=O)N2C`, the outcome in assay [1] was inactive. For the same compound, the AC50 was 6.25 µM (active) in [2]; 18.6 µM (active) in assay [3]; 12.2 µM (active) in [4]; 18.6 µM (active) in assay [5]; 30.8 µM (active) in [6]; 7.74 µM (active) in assay [7]. Also, the AC50 in assay [8] was 28.9 µM (active).

`CC(C)(c1cc(Br)c(O)c(Br)c1)c1cc(Br)c(O)c(Br)c1`: the half-maximal activity concentration (AC50) in assay [1] was 6.42 µM (active); in [2], 7.65 µM (active); in assay [3] it was 6.31 µM (active); in assay [4], 5.46 µM (active); in assay [5], 4.85 µM (active); in assay [9], 2.53 µM (active). Further, the AC50 in assay [6] was 5.11 µM (active); in [7], 5.97 µM (active); in [8] it was 4.6 µM (active).

As to `O=C1CCC(C2CCCCC2)CC1`, the AC50 in [1] is 32.7 µM (active); in [3] it was 33.3 µM (active); in [4], 31.7 µM (active); in assay [9], 31.5 µM (active). The result in assay [2], in assay [5], in [6], in [7] and in assay [8] was inactive.

Regarding `NCc1cccc(C2CCN(C(=O)c3ccc(C#Cc4ccccc4F)o3)CC2)c1`, the AC50 was 11.8 µM (active) in assay [1]; 11.7 µM (active) in assay [2]; 11 µM (active) in assay [3]; 7.77 µM (active) in assay [4]; 29.6 µM (active) in assay [5]; 12.4 µM (active) in assay [9]. For the same compound, the AC50 in [6] is 5.34 µM (active); in assay [7] it was 12.3 µM (active); in assay [8], 8.8 µM (active).

Consider `Cc1ccc2oc(CN(Cc3ccccc3)C(=O)Nc3c(F)cc(F)cc3F)c(-c3ccc(Cl)cc3)c2c1`, for which the result in [1], in [2], in [3], in assay [5], in [9] and in assay [6] was inactive. In addition, the outcome in assay [7] was inactive. Moreover, the figures for the AC50 in [4] and in [8] were 0.999 µM (active) and 26.4 µM (active), respectively.

In the case of `O=C(O)c1ccccc1-n1cc(C(=O)O)c(=O)c2cc(Nc3c(F)cc(F)cc3Cl)c(Cl)cc21`, the outcome in assay [1], in assay [2], in assay [3], in [4], in assay [5] and in assay [6] was inactive. For the same compound, the result in [7] and in assay [8] was inactive.

Turning to `CCCCCCCCCCCCO`, the concentration at half-maximal activity (AC50) in assay [1] is 36.4 µM (active); in assay [2], 33.3 µM (active); in assay [3], 31 µM (active); in assay [4], 29.7 µM (active); in [5] it was 32.7 µM (active); in assay [6] it was 32.8 µM (active). Moreover, the AC50 was 30.6 µM (active) in assay [7] and 30 µM (active) in assay [8].

Regarding `CCCCOC(=O)CC(CC(=O)OCCCC)(OC(C)=O)C(=O)OCCCC`, the outcome in assay [1], in assay [2], in [3], in assay [4], in [5] and in assay [9] was inactive. The result in assay [6], in assay [7] and in assay [8] was inactive.

Regarding `CC(C)(O)c1ccc(CNC(=O)c2cccnc2Oc2ccc3nonc3c2)cc1`, the result in assay [1], in assay [2], in [3], in [4], in assay [5] and in assay [9] was inactive. Besides, the outcome in assay [6], in assay [7] and in assay [8] was inactive.

As for `COc1cccc([C@H](O)C2CCN(CCc3ccc(F)cc3)CC2)c1OC`, the outcome in assay [1], in assay [2], in [3], in [4], in assay [5] and in [6] was inactive. Moreover, the outcome in [7] and in [8] was inactive.

For the compound `CCCCCCCCCCCC[N+](C)(C)C`, the result in assay [1] and in assay [5] was inactive. In addition, the AC50 in assay [2] is 30.6 µM (active); in assay [3], 4.94 µM (active); in [4] it was 20 µM (active); in [9], 36 µM (active); in assay [6] it was 33.9 µM (active); in assay [7], 32.5 µM (active). Moreover, the concentration at half-maximal activity (AC50) in assay [8] is 27.8 µM (active).

Regarding `O=c1[nH]sc2ccccc12`, the AC50 in assay [1] was 11.8 µM (active); in assay [2], 5.92 µM (active); in [3], 6.98 µM (active); in [4], 3.23 µM (active); in assay [5], 20 µM (active); in [6], 35.7 µM (active). The values for the AC50 in [7] and in [8] were 13.7 µM (active) and 32.2 µM (active), respectively.

Turning to `CC1=CC(=O)/C(=C(/C)O)C(=O)O1`, the outcome in assay [1], in assay [2], in assay [3], in assay [4], in assay [5] and in [6] was inactive. Also, the result in [7] and in [8] was inactive.

Regarding `Cc1occc1C(=O)Nc1ccc(C(=O)N2CCC(F)(F)/C(=C\C(=O)N3CCC(N4CCCCC4)CC3)c3ccccc32)cc1`, the result in assay [1], in [2], in [3], in assay [4], in assay [5] and in assay [6] was inactive. Moreover, the result in assay [7] and in [8] was inactive.

For `CN(C[C@@H](CC[N+]12CCC(C3CCCCC3)(CC1)CC2)c1ccc(Cl)c(Cl)c1)C(=O)c1cc(C(F)(F)F)cc(C(F)(F)F)c1`, the AC50 is 7.05 µM (active) in assay [1]; 10.3 µM (active) in assay [2]; 7.58 µM (active) in assay [3]; 5.56 µM (active) in assay [4]; 12.3 µM (active) in [5]; 7.78 µM (active) in assay [9]. For the same compound, the figures for the AC50 in assay [6], in [7] and in assay [8] were 6.58 µM (active), 11.2 µM (active) and 7.76 µM (active), respectively.
